The structures appear in SMILES notation. Results filed as inconclusive are left out. A call without a number means that no potency is given here. The source made the active and inactive calls. The call rests on the fitted dose curve; in most records, active means well fitted cell-killing curve with a large enough effect in the repeat runs; inconclusive means weak or mixed curves, or effect the other way; inactive means flat fitted curve, though single readings scatter.

The nature of assay [1]: cAMP Responsive Elements (CRE) small molecule antagonists, cell-based qHTS assay: qHTS cell viability counter screen (AID 2060913). Further: nearly all actives have a fitted effect of over 40% in size. The method, boiled down: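 CRE-bla HEK293T cells were seeded in assay medium with 10% dialyzed FBS, incubated 18 hrs at 37 C, then exposed to compounds plus 0.25 uM final NKH477 for 3 hrs. Viability was read by CellTiter-Glo luminescence after 30 min, in the same wells.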

Assay [2] in a line: cAMP Responsive Elements (CRE) small molecule agonists, cell-based qHTS assay: qHTS cell viability counter screen (AID 2060914). Further: potency means the concentration at half of the fitted maximal effect.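 Further: viability read after 3 h of compound exposure; nearly all actives have a fitted effect of over 50% in size.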 The method, boiled down: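 CRE-bla HEK 293T cells, plated 18 h at 37 °C, were exposed to compounds for 3 h at 37 °C/5% CO2. Viability was then measured in the same wells by CellTiter-Glo luminescence after 30 min at room temperature.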
Background: In qHTS, concentration-response curves come from the screen itself.

For `CC(C)c1ccc2c(C(C)C)cc(C(C)C)c(S(=O)(=O)O)c2c1`, the Potency entry in assay [1] and in assay [2] was “inactive” in each case.

`COc1cc(N)c(Cl)cc1C(=O)NC1CCN(Cc2ccccc2)CC1`: the Potency result in assay [1] and in assay [2] was “inactive” throughout.

Take `FC1(F)C(F)(F)C(F)(F)C2(F)C(F)(C1(F)F)C(F)(F)C(F)(F)C1(F)C(F)(F)C(F)(F)C(F)(F)C(F)(F)C12F` (centres undefined): the Potency entry in assay [1] and in assay [2] was “inactive” each time.

`CN1N=C(C(N)=O)CCC1=O`: the Potency result in assay [1] and in assay [2] was “inactive” in each case.

As to `Nc1ccc(S(N)(=O)=O)cc1`, the Potency entry in assay [1] and in assay [2] was “inactive” each time.

As for `CC(C)=CCC/C(C)=C/COC=O`, the Potency result in assay [1] and in assay [2] was “inactive” throughout.

In the case of `O=C(Cl)c1c(Cl)cccc1Cl`, the Potency result in assay [1] and in assay [2] was “inactive” each time.

On to `CCCCC(CC)COC(=O)c1ccc(C(=O)OCC(CC)CCCC)cc1` (centres undefined), for which the Potency entry in assay [1] and in assay [2] was “inactive” in each case.

Regarding `COc1ccc2c(c1OC)C(=O)O[C@@H]2[C@H]1c2c(cc3c(c2OC)OCO3)CCN1C`, the Potency result in assay [1] and in assay [2] was “inactive” in each case.

Take `CCCCCCC`: the Potency entry in assay [1] and in assay [2] was “inactive” each time.

For the compound `Cc1ccc(Cl)c(Nc2ccccc2C(=O)O)c1Cl`, the Potency result in assay [1] and in assay [2] was “inactive” in each case.

Turning to `Cc1ccccn1`, the Potency entry in assay [1] and in assay [2] was “inactive” throughout.

Take `Clc1ccc2c(c1)Nc1ccccc1S2`: the Potency result in assay [1] and in assay [2] was “inactive” each time.

Take `Cc1c(C(=O)NN2CCCCC2)nn(-c2ccc(Cl)cc2Cl)c1-c1ccc(Cl)cc1`: the Potency entry in assay [1] and in assay [2] was “inactive” each time.

`COCC(=O)O`: the Potency entry in assay [1] and in assay [2] was “inactive” throughout.

With `c1cc(-c2ccncc2)ccn1`, the Potency entry in assay [1] and in assay [2] was “inactive” throughout.

Take `CC(C)(C)CC(C)(C)N`: the Potency entry in assay [1] and in assay [2] was “inactive” in each case.

Turning to `C=C(C)C(=O)OCCOC(=O)C(=C)C`, the Potency entry in assay [1] and in assay [2] was “inactive” in each case.

With `CCCC[P+](CCCC)(CCCC)CCCC`, the Potency entry in assay [1] and in assay [2] was “inactive” throughout.

Regarding `O=C(O)[C@H](O)[C@@H](O)[C@H](O)[C@H](O)CO`, the Potency result in assay [1] and in assay [2] was “inactive” in each case.

With `CCCCCCCCCCCCOCCOS(=O)(=O)O`, the Potency result in assay [1] and in assay [2] was “inactive” throughout.

As for `COCCCN1CCC(NC(=O)c2cc(Cl)c(N)c3c2OCC3)CC1`, the Potency result in assay [1] and in assay [2] was “inactive” in each case.

In the case of `CCCCCCCCOCCCN`, the Potency result in assay [1] and in assay [2] was “inactive” throughout.

As for `COC(=O)CCCC(=O)OC`, the Potency result in assay [1] and in assay [2] was “inactive” in each case.

Turning to `Cc1cc(N)c2cc(NC(=O)Nc3ccc4nc(C)cc(N)c4c3)ccc2n1`, the Potency entry in assay [1] and in assay [2] was “inactive” in each case.

Regarding `CCO/C=C1\N=C(c2ccccc2)OC1=O`, the Potency result in assay [1] and in assay [2] was “inactive” in each case.

In the case of `CCCCCCCCCCC(CO)CCCCCCCC` (centres undefined), the Potency result in assay [1] and in assay [2] was “inactive” each time.

`CC(=O)S[C@H](C(=O)N[C@H]1Cc2ccccc2[C@H]2CCC[C@@H](C(=O)O)N2C1=O)C(C)C`: the Potency entry in assay [1] and in assay [2] was “inactive” in each case.

For `O=c1oc(=O)c2cc3c(=O)oc(=O)c3cc12`, the Potency result in assay [1] and in assay [2] was “inactive” in each case.

Take `Nc1ccc(Oc2cccc(Oc3ccc(N)cc3)c2)cc1`: the Potency entry in assay [1] and in assay [2] was “inactive” throughout.

As to `CC(C)(C)c1ccc(-c2ccc(C(C)(C)C)cc2)cc1`, the Potency result in assay [1] and in assay [2] was “inactive” throughout.

Regarding `CC(C)(C)Cl`, the Potency entry in assay [1] and in assay [2] was “inactive” throughout.

In the case of `NCc1ccc(S(N)(=O)=O)cc1`, the Potency entry in assay [1] and in assay [2] was “inactive” in each case.

Turning to `C=CC1CC2C=CC1C2` (centres undefined), the Potency entry in assay [1] and in assay [2] was “inactive” each time.

On to `Oc1c(Br)cc(Br)c2cccnc12`, for which the Potency entry in assay [1] and in assay [2] was “inactive” in each case.

Turning to `CCCCCCCCCCC`, the Potency entry in assay [1] and in assay [2] was “inactive” each time.

For the compound `CCCOC(=O)c1c(Cl)c(Cl)c(Cl)c(Cl)c1C(=O)OCCC`, the Potency result in assay [1] and in assay [2] was “inactive” throughout.

Regarding `CC1CCCO1` (centres undefined), the Potency result in assay [1] and in assay [2] was “inactive” in each case.

In the case of `NC(=Nc1ccccc1)Nc1ccccc1`, the Potency entry in assay [1] and in assay [2] was “inactive” throughout.

For the compound `O=C(O)c1ccccc1[N+](=O)[O-]`, the Potency entry in assay [1] and in assay [2] was “inactive” throughout.

With `CNCCS(=O)(=O)O`, the Potency entry in assay [1] and in assay [2] was “inactive” each time.

Turning to `CC1=CC(C)C(C=O)CC1` (centres undefined), the Potency result in assay [1] and in assay [2] was “inactive” each time.

With `C1CCSC1`, the Potency entry in assay [1] and in assay [2] was “inactive” each time.

In the case of `COC(OC)OC`, the Potency result in assay [1] and in assay [2] was “inactive” in each case.

For the compound `CCN(CC)CCNC(C(=O)OCCC(C)C)c1ccccc1` (centres undefined), the Potency entry in assay [1] and in assay [2] was “inactive” in each case.

Consider `COc1ccc(S(=O)(=O)N2c3ccc(Cl)cc3[C@@](O)(c3ccccc3Cl)[C@H]2C(=O)N2CCC[C@@H]2C(N)=O)cc1OC`, for which the Potency result in assay [1] and in assay [2] was “inactive” in each case.

With `CCCCCCCCCCCc1ccccc1`, the Potency entry in assay [1] and in assay [2] was “inactive” in each case.

`CCCCCCCCCCCCCCCC(=O)OCC`: the Potency result in assay [1] and in assay [2] was “inactive” throughout.

As to `C[C@H]1C[C@H]2[C@@H]3CCC4=CC(=O)C=C[C@]4(C)[C@@]3(F)[C@@H](O)C[C@]2(C)[C@@]1(O)C(=O)COP(=O)(O)O`, the Potency entry in assay [1] and in assay [2] was “inactive” in each case.

In the case of `CC1(C)CCC(C)(C)c2cc(NC(=O)c3ccc(C(=O)O)cc3)ccc21`, the Potency result in assay [1] and in assay [2] was “inactive” each time.

In the case of `CN1C(C)(C)CC(O)CC1(C)C`, the Potency result in assay [1] and in assay [2] was “inactive” throughout.

Turning to `C=C(C)C(=O)OCCOP(=O)(O)O`, the Potency result in assay [1] and in assay [2] was “inactive” in each case.

On to `CCCCCOC(=O)CCCCC`, for which the Potency result in assay [1] and in assay [2] was “inactive” each time.

For `Cc1c(C(C)C)c(=O)n(-c2ccccc2)n1C`, the Potency result in assay [1] and in assay [2] was “inactive” throughout.

With `Brc1ccc(Br)c(Br)c1`, the Potency entry in assay [1] and in assay [2] was “inactive” in each case.

`CCCCC/C=C\C/C=C\CCCCCCCC(=O)NC(C)c1ccccc1` (centres undefined): the Potency entry in assay [1] and in assay [2] was “inactive” in each case.

As for `Cc1c(C)c2c(c(C)c1OC(=O)CCC(=O)OCCO)CC[C@@](C)(CCC[C@H](C)CCC[C@H](C)CCCC(C)C)O2`, the Potency entry in assay [1] was “inactive”. Further, in assay [2], the Potency is 26.6 µM (active).

With `CC(=O)CC(c1ccccc1)c1c(O)c2ccccc2oc1=O` (centres undefined), the Potency result in assay [1] and in assay [2] was “inactive” each time.

`C=CC(C)(CCC=C(C)C)OC(C)=O` (centres undefined): the Potency entry in assay [1] and in assay [2] was “inactive” throughout.

As for `CCCCOc1cc(C(=O)OCCN(CC)CC)ccc1N`, the Potency result in assay [1] and in assay [2] was “inactive” throughout.

As to `C[n+]1ccn(CCO)c1`, the Potency entry in assay [1] and in assay [2] was “inactive” in each case.

Turning to `CO/N=C(/C(=O)N[C@@H]1C(=O)N2C(C(=O)O)=C(COC(N)=O)CS[C@H]12)c1ccco1`, the Potency entry in assay [1] and in assay [2] was “inactive” each time.

As to `CC(C)(O)c1ccccc1CC[C@@H](SCC1(CC(=O)O)CC1)c1cccc(/C=C/c2ccc3ccc(Cl)cc3n2)c1`, the Potency result in assay [1] and in assay [2] was “inactive” throughout.

As for `CC(C)(C)C1=CC(=O)C(C(C)(C)C)=CC1=O`, the Potency entry in assay [1] and in assay [2] was “inactive” each time.

Take `O=S(=O)(Cl)c1c(Cl)cccc1Cl`: the Potency entry in assay [1] and in assay [2] was “inactive” throughout.

Regarding `CCN1CC(CCN2CCOCC2)C(c2ccccc2)(c2ccccc2)C1=O` (centres undefined), the Potency entry in assay [1] and in assay [2] was “inactive” in each case.

As to `C[C@H](CN1CCCC1)C(=O)c1ccc(C(F)(F)F)cc1`, the Potency result in assay [1] and in assay [2] was “inactive” each time.

The values above are taken from PubChem BioAssay (Tox21).
